Rows were chosen to be rich in hits. Some 13% of all compounds tested hit in one or more screens of this group.
USP17 block: inhibitors of human USP17 deubiquitinase. Ubiquitin carboxyl-terminal hydrolase 17-like protein 5 (Homo sapiens), A8MUK1. purified USP17, Ub-rhodamine cleavage fluorescence, 3 h. inhibition, % at 50 µM. actives 6.5% (n = 47,000)
Target sequence (A8MUK1 whole entry, looked up): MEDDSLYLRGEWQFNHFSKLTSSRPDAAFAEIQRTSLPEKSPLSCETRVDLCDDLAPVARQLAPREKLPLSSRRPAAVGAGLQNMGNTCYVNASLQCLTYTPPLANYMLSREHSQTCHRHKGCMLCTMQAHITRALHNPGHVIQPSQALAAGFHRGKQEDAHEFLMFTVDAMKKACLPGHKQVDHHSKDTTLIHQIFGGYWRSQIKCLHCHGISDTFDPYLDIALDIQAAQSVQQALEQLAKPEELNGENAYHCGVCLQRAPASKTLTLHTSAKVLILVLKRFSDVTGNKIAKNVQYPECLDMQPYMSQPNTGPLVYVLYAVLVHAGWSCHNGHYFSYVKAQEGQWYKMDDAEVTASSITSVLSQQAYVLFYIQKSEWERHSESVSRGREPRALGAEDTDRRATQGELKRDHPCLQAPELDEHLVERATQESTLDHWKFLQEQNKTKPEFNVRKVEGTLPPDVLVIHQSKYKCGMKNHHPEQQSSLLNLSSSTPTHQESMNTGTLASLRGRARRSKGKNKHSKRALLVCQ
USP28 block: inhibitors of human USP28 deubiquitinase | Ubiquitin carboxyl-terminal hydrolase 28 (Homo sapiens), Q96RU2 | purified USP28, Ub-rhodamine cleavage fluorescence, 30 min | inhibition, % at 25 µM | actives 3% (n = 47,000)
USP30 inh: inhibitors of human USP30 deubiquitinase. Ubiquitin carboxyl-terminal hydrolase 30 (Homo sapiens), Q70CQ3. actives 5.3% (n = 47,000). AID 1645860, 2021. purified USP30, Ub-rhodamine cleavage fluorescence. inhibition, % at 25 µM
USP8 block: inhibitors of human USP8 deubiquitinase | Ubiquitin carboxyl-terminal hydrolase 8 (Homo sapiens), P40818 | purified USP8, Ub-rhodamine cleavage fluorescence, 30 min | inhibition, % at 20 µM | actives 4.2% (n = 47,000) | AID 1645853, 2021
Active calls of the source: *. Rule as the data show it: active = inhibition above about 30%; inactive = the rest.

Cc1[nH]nc2c1C(c1ccc(OCc3cccc(F)c3)cc1)SCC(=O)N2 (stereo unspecified) was read as USP28 block 11, USP30 inh 19 and USP8 block -39.
Screening CCOC(=O)c1c(C)n(C2CC2)c2ccc(OC)cc12 returned USP17 block 5, USP28 block 37*, USP30 inh -8 and USP8 block 8.
For Cc1ccccc1COc1ccc(C2SCC(=O)Nc3n[nH]c(C)c32)cc1 (stereo unspecified) the results were USP17 block 36*, USP28 block 22, USP30 inh 41* and USP8 block -32.
CCN1C[C@@H]2c3nc(N4CCCC4)ncc3CS(=O)(=O)[C@@H]2C1 was read as USP17 block 4, USP28 block 5, USP30 inh 19 and USP8 block -28.
Screening CN1C(=O)C23SSC1(CO)C(=O)N2C1Nc2ccccc2C1(C12c4ccccc4NC1N1C(=O)C4(CO)SSC1(C(=O)N4C)C2O)C3O (stereo unspecified) returned USP17 block -32, USP28 block 15, USP30 inh 9 and USP8 block 0.
Cc1ccc(C)c(Cn2cccc(C(=O)Nc3ccccn3)c2=O)c1 was read as USP17 block 9, USP28 block 34*, USP30 inh 19 and USP8 block 2.
For Cc1cccc(C)c1-n1nnnc1C1(N)CCC(C)CC1 (stereo unspecified) the results were USP17 block 21, USP28 block 13, USP30 inh 33* and USP8 block 17.
O=C(Nc1nc2ccccc2s1)c1cccn(Cc2ccc(Cl)cc2)c1=O was read as USP17 block 7, USP28 block -13, USP30 inh -17 and USP8 block 5.
For CC[C@@]1([C@@H]2O[C@@H]([C@H]3O[C@@](O)(CO)[C@H](C)C[C@@H]3C)C[C@@H]2C)CC[C@H]([C@]2(C)CC[C@]3(C[C@H](O)[C@@H](C)[C@@H]([C@@H](C)[C@@H](O)[C@H](C)C(=O)O)O3)O2)O1 the results were USP17 block -77, USP28 block -20, USP30 inh -13 and USP8 block 0.
Screening COc1ccc2c(c1)C(=O)NC1(CCNC1)CC2 (stereo unspecified) returned USP17 block 8, USP28 block -3, USP30 inh 10 and USP8 block 17.
CC(=O)O[C@H]1[C@]2(O)C[C@]34SS[C@](CO)(C(=O)N3[C@@H]2C[C@@]12O[C@@H](C)C(C)(C)C2=O)N(C)C4=O was read as USP17 block -33, USP28 block -2, USP30 inh 63* and USP8 block 1.
For O=C1c2c(O)c(Cl)cc3c2[C@@]2(Oc4cc(Cl)c(O)c5c4[C@]3(O2)[C@@H]2O[C@@H]2C5=O)[C@@H]2O[C@H]12 the results were USP17 block 76*, USP28 block 78*, USP30 inh 6 and USP8 block 54*.
`CN1C(=O)OC2(CCN(Cc3ccc(O)cc3)CC2)c2ccccc21` gave USP17 block -1, USP28 block 7, USP30 inh 20 and USP8 block -1.
For CO[C@@H]1C[C@@H](C[C@H]2CC[C@H](C)[C@H]([C@@H](C)C(=O)O)O2)O[C@]2(O[C@](C)([C@H]3CC[C@@](C)([C@@H]4O[C@@H]([C@H]5O[C@@](O)(CO)[C@H](C)C[C@@H]5C)C[C@@H]4C)O3)C[C@H]2C)[C@@H]1C the results were USP17 block 17, USP28 block 20, USP30 inh 34* and USP8 block 2.
Screening C[C@@H]1CC[C@@]2(OC1)O[C@H]1C[C@H]3[C@@H]4CC=C5C[C@@H](O[C@@H]6O[C@@H](CO)[C@@H](O[C@@H]7O[C@@H](C)[C@H](O[C@@H]8O[C@@H](C)[C@H](O)[C@H](O)[C@H]8O)[C@H](O)[C@H]7O)[C@H](O)[C@@H]6O[C@@H]6O[C@@H](C)[C@H](O)[C@H](O)[C@H]6O)CC[C@]5(C)[C@H]4CC[C@]3(C)[C@H]1[C@@H]2C returned USP17 block 55*, USP28 block 38*, USP30 inh 96* and USP8 block 3.
Screening CC(C)CNC(=O)C1=NOC2(CCCNC2)C1 (stereo unspecified) returned USP17 block -2, USP28 block -4, USP30 inh -7 and USP8 block -159.
Screening CC[C@@]1(O)C[C@H](OC2CC(N(C)C)C(OC3CC(O)C(OC4CCC(=O)C(C)O4)C(C)O3)C(C)O2)c2c(cc3c(c2O)C(=O)c2c(O)ccc(O)c2C3=O)[C@H]1C(=O)OC (stereo partly specified) returned USP17 block 71*, USP28 block 13, USP30 inh -13 and USP8 block -10.
Cc1c(C(=O)N2CCC3(CC2)OCCO3)sc2nc3n(c(=O)c12)CCCCC3 was read as USP17 block -1, USP28 block 1, USP30 inh 13 and USP8 block 1.
Screening Cc1cc(C)nc(-n2nc(C)c3c2NC(=O)CSC3c2ccccc2F)n1 (stereo unspecified) returned USP17 block 37*, USP28 block 2, USP30 inh 87* and USP8 block -6.
Screening NC1(c2nnnn2-c2ccccc2)CCCCC1 returned USP17 block 7 and USP8 block 1.
For O=C1CSC(c2cccc([N+](=O)[O-])c2)c2c(n(C3CCCCC3)[nH]c2=O)N1 (stereo unspecified) the results were USP17 block 0, USP28 block -4, USP30 inh -11 and USP8 block -46.
For CC(C)=CCOC(C)(C)[C@H]1OC2CC[C@@]3(C)C(CCC4Cc5c([nH]c6ccccc56)[C@@]43C)C23OC3[C@@H]1O (stereo partly specified) the results were USP17 block 87*, USP28 block 88*, USP30 inh 84* and USP8 block 40*.
Screening CC(C)=CCCC1(C)C=Cc2c(O)c3c(c(CC=C(C)C)c2O1)OC12C(=CC4CC1C(C)(C)OC2(C/C=C(/C)C(=O)O)C4=O)C3=O (stereo unspecified) returned USP17 block 89*, USP28 block 82*, USP30 inh 71* and USP8 block 73*.
CC(C)C12CN3CC(C(C)C)(CN(C1)C3c1ccccn1)C2O (stereo unspecified) was read as USP17 block 39*, USP28 block 19, USP30 inh 13 and USP8 block 47*.
For CC(C)[C@@H](C)/C=C/[C@@H](C)[C@H]1CCC2=C3[C@@H](O)[C@@H]4OC45C[C@@H](OC(=O)[C@@H](N)[C@@H](OS(=O)(=O)O)C(C)C)CC[C@]5(C)[C@H]3CC[C@@]21C(=O)O (stereo partly specified) the results were USP17 block 25, USP28 block 17, USP30 inh -31 and USP8 block -90.
